Experiments:
Test in all cases: DAPPL (digital affinity profiling via proximity ligation, sequencing); 10 mM Tris-HCl pH 7.5, 50 mM NaCl, 1 mM DTT, 4% glycerol, room temperature, 30 min; GST-TFs on glutathione beads, 16-mer random dsDNA library, 0.1% formaldehyde crosslink after washing; high values mean tight binding
Details in all cases: protein: recombinant; tags: N-terminal GST; dsDNA, one strand shown
FLI1 = biological target: T1, FLI1 (Homo sapiens, UniProt Q01543 1-452)
T1 sequence: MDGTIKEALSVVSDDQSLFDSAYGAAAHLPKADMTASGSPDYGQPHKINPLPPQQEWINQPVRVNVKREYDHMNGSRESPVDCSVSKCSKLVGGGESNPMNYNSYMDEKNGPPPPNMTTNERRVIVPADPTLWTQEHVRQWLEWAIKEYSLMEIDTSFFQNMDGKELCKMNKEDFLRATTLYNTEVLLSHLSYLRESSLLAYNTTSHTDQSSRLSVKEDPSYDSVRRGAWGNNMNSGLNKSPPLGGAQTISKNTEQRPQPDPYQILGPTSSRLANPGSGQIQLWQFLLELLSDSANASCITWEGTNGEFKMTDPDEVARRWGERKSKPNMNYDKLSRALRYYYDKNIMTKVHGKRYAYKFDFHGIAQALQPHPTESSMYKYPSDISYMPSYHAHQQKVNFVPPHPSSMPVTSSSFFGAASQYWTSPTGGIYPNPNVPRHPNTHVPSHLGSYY
In short: (§1)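 Each value of binding signal is a hexamer's read frequency for a factor divided by the same hexamer's frequency in the tag-only sample. Barcoded, bead-captured GST fusions of human transcription factors made in yeast were pooled with that sample and incubated with 200 nmole of a random double-stranded 16-mer DNA library in Tris/NaCl/DTT/glycerol buffer at room temperature for 30 min. Washing, 0.1% formaldehyde crosslinking, proximity ligation, PCR and Illumina NextSeq500 sequencing followed.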

ELK1 = biological target: T2, ELK1 (Homo sapiens, UniProt P19419 1-428)
T2 sequence: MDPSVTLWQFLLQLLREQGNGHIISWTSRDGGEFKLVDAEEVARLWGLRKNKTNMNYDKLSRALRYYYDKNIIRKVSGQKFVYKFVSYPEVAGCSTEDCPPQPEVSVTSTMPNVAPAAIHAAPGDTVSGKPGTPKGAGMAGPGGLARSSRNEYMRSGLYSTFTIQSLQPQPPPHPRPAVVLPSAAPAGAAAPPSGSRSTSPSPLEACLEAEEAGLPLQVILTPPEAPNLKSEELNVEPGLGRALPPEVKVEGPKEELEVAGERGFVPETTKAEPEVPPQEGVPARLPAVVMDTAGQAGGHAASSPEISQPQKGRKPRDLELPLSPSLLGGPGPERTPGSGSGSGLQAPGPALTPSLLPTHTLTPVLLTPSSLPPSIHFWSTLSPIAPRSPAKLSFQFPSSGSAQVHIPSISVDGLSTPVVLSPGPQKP
In short: as §1

GABPA = biological target: T3, GABPA (Homo sapiens, UniProt Q06546 1-454)
T3 sequence: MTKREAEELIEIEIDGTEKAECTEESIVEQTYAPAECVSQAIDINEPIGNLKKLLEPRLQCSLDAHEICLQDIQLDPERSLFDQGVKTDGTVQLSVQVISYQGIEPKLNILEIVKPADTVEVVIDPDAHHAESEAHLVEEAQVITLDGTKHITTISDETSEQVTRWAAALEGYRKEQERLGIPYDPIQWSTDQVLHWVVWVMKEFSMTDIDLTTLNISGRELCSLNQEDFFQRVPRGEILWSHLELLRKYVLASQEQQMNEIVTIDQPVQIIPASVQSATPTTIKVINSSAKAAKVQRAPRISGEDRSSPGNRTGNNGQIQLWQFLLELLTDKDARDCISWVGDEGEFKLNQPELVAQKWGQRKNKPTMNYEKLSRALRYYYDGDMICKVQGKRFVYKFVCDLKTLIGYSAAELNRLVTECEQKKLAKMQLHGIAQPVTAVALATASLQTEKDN
In short: as §1

ERG = biological target: T4, ERG (Homo sapiens, UniProt P11308 1-479)
T4 sequence: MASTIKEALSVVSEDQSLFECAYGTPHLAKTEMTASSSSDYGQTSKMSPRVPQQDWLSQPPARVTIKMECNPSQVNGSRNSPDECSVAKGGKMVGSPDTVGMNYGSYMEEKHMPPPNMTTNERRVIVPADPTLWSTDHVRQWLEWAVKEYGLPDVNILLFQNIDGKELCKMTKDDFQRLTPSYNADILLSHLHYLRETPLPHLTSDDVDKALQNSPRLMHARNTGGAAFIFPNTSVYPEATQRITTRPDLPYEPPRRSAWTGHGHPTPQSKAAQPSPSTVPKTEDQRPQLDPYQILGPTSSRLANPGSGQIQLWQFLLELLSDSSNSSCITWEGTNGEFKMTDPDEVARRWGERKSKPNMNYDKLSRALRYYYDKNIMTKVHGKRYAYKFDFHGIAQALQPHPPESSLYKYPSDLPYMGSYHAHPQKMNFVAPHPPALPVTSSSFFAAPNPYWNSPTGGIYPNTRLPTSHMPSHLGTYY
In short: as §1

ELF1 = ELF1 (Homo sapiens, UniProt P32519 1-619)
In short: as §1

EHF = biological target: T5, EHF (Homo sapiens, UniProt Q9NZC4 1-300)
T5 sequence: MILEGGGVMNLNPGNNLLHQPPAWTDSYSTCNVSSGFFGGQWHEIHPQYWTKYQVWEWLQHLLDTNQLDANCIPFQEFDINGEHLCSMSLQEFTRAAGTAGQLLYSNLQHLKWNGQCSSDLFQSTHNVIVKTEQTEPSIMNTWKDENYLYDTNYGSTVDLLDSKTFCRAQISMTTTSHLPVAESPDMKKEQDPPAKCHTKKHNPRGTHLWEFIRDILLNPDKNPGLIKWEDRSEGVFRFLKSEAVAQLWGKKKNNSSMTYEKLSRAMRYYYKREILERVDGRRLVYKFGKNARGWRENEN
In short: as §1

SPI1 = SPI1 (Homo sapiens, UniProt P17947 1-270)
In short: as §1

SPIB = SPIB (Homo sapiens, UniProt Q01892 1-262)
In short: as §1

ELK3 = biological target: T6, ELK3 (Homo sapiens, UniProt P41970 1-407)
T6 sequence: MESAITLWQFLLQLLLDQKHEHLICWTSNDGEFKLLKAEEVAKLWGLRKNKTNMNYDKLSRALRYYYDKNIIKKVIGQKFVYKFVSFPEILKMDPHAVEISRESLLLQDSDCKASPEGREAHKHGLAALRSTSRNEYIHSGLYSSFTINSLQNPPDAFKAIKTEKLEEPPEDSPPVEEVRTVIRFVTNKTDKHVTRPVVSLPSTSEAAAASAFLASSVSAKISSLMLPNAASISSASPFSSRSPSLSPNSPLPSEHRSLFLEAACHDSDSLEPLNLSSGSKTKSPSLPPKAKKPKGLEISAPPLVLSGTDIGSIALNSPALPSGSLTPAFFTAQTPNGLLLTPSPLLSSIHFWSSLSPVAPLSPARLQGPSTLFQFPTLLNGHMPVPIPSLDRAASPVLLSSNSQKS
In short: as §1

Chain of SPIB (Q01892 whole entry): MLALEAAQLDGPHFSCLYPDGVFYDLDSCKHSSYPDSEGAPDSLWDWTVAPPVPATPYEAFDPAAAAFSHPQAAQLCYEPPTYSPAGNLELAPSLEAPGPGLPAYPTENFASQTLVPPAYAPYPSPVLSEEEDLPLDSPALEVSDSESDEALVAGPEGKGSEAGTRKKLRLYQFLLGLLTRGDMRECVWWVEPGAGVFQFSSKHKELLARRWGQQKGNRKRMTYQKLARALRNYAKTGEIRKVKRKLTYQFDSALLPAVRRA
Chain of ELF1 (P32519 whole entry): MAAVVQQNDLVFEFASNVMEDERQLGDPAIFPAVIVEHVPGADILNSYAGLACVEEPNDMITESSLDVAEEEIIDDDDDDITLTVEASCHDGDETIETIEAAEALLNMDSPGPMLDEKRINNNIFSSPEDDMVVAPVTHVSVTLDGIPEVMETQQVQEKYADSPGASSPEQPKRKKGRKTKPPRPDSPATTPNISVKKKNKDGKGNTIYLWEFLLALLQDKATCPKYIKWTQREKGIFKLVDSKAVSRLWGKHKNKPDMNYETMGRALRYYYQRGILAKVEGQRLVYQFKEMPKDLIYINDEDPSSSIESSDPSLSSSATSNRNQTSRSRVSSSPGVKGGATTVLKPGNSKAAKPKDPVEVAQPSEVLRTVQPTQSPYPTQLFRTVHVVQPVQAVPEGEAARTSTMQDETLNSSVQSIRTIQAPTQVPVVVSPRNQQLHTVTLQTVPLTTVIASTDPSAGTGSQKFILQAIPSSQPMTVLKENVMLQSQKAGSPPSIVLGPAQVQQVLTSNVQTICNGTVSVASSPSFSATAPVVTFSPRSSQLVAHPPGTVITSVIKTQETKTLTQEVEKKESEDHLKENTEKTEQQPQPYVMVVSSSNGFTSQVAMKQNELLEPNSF

Sequence | binding signal (FLI1) | binding signal (ELK1) | binding signal (GABPA) | binding signal (ERG) | binding signal (ELF1) | binding signal (EHF) | binding signal (SPI1) | binding signal (SPIB) | binding signal (ELK3)
GACCTT | 1.65 fold enrichment (6-mer frequency, TF over GST control) | 1.68 fold enrichment (6-mer frequency, TF over GST control) | 1.65 fold enrichment (6-mer frequency, TF over GST control) | 1.46 fold enrichment (6-mer frequency, TF over GST control) | 1.58 fold enrichment (6-mer frequency, TF over GST control) | 1.46 fold enrichment (6-mer frequency, TF over GST control) | 1.47 fold enrichment (6-mer frequency, TF over GST control) | 1.51 fold enrichment (6-mer frequency, TF over GST control) | 1.55 fold enrichment (6-mer frequency, TF over GST control)
TGCTCT | 1.34 fold enrichment (6-mer frequency, TF over GST control) | 1.48 fold enrichment (6-mer frequency, TF over GST control) | 1.35 fold enrichment (6-mer frequency, TF over GST control) | 1.26 fold enrichment (6-mer frequency, TF over GST control) | 1.34 fold enrichment (6-mer frequency, TF over GST control) | 1.19 fold enrichment (6-mer frequency, TF over GST control) | 1.42 fold enrichment (6-mer frequency, TF over GST control) | 1.42 fold enrichment (6-mer frequency, TF over GST control) | 1.3 fold enrichment (6-mer frequency, TF over GST control)
TCACGT | 1.28 fold enrichment (6-mer frequency, TF over GST control) | 1.3 fold enrichment (6-mer frequency, TF over GST control) | 1.31 fold enrichment (6-mer frequency, TF over GST control) | 1.29 fold enrichment (6-mer frequency, TF over GST control) | 1.17 fold enrichment (6-mer frequency, TF over GST control) | 1.14 fold enrichment (6-mer frequency, TF over GST control) | 1.24 fold enrichment (6-mer frequency, TF over GST control) | 1.18 fold enrichment (6-mer frequency, TF over GST control) | 1.16 fold enrichment (6-mer frequency, TF over GST control)
TCACTC | 1.16 fold enrichment (6-mer frequency, TF over GST control) | 1.19 fold enrichment (6-mer frequency, TF over GST control) | 1.28 fold enrichment (6-mer frequency, TF over GST control) | 1.18 fold enrichment (6-mer frequency, TF over GST control) | 1.34 fold enrichment (6-mer frequency, TF over GST control) | 1.27 fold enrichment (6-mer frequency, TF over GST control) | 1.21 fold enrichment (6-mer frequency, TF over GST control) | 1.26 fold enrichment (6-mer frequency, TF over GST control) | 1.18 fold enrichment (6-mer frequency, TF over GST control)
TCTAGT | 1.05 fold enrichment (6-mer frequency, TF over GST control) | 1.12 fold enrichment (6-mer frequency, TF over GST control) | 1.17 fold enrichment (6-mer frequency, TF over GST control) | 1.1 fold enrichment (6-mer frequency, TF over GST control) | 1.12 fold enrichment (6-mer frequency, TF over GST control) | 1.08 fold enrichment (6-mer frequency, TF over GST control) | 1.03 fold enrichment (6-mer frequency, TF over GST control) | 1.08 fold enrichment (6-mer frequency, TF over GST control) | 1.05 fold enrichment (6-mer frequency, TF over GST control)
CGTTCT | 1.37 fold enrichment (6-mer frequency, TF over GST control) | 1.41 fold enrichment (6-mer frequency, TF over GST control) | 1.44 fold enrichment (6-mer frequency, TF over GST control) | 1.55 fold enrichment (6-mer frequency, TF over GST control) | 1.5 fold enrichment (6-mer frequency, TF over GST control) | 1.3 fold enrichment (6-mer frequency, TF over GST control) | 1.39 fold enrichment (6-mer frequency, TF over GST control) | 1.43 fold enrichment (6-mer frequency, TF over GST control) | 1.52 fold enrichment (6-mer frequency, TF over GST control)
TAATTA | 1.24 fold enrichment (6-mer frequency, TF over GST control) | 1.2 fold enrichment (6-mer frequency, TF over GST control) | 1.23 fold enrichment (6-mer frequency, TF over GST control) | 1.3 fold enrichment (6-mer frequency, TF over GST control) | 1.3 fold enrichment (6-mer frequency, TF over GST control) | 1.22 fold enrichment (6-mer frequency, TF over GST control) | 1.25 fold enrichment (6-mer frequency, TF over GST control) | 1.27 fold enrichment (6-mer frequency, TF over GST control) | 1.24 fold enrichment (6-mer frequency, TF over GST control)
TTTATG | 1.31 fold enrichment (6-mer frequency, TF over GST control) | 1.21 fold enrichment (6-mer frequency, TF over GST control) | 1.4 fold enrichment (6-mer frequency, TF over GST control) | 1.21 fold enrichment (6-mer frequency, TF over GST control) | 1.18 fold enrichment (6-mer frequency, TF over GST control) | 1.34 fold enrichment (6-mer frequency, TF over GST control) | 1.34 fold enrichment (6-mer frequency, TF over GST control) | 1.29 fold enrichment (6-mer frequency, TF over GST control) | 1.34 fold enrichment (6-mer frequency, TF over GST control)
